Assay outcomes: PubChem BioAssay, several laboratories
CYP2C9 activ = activators of human CYP2C9; P11712; recombinant CYP2C9, luciferin-H conversion, luminescence; active compounds read high; factor 1 = untreated enzyme, 0 = blocked; activation factor at 5 µM; 96,000 compounds, 1.4% hits; AID 1024;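 active means activation factor of 2 or more for CYP2C9 at a 5 µM dose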;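 further: 0 = sulfaphenazole-blocked wells and 1 = vehicle-only wells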
Target sequence (P11712 whole entry, looked up): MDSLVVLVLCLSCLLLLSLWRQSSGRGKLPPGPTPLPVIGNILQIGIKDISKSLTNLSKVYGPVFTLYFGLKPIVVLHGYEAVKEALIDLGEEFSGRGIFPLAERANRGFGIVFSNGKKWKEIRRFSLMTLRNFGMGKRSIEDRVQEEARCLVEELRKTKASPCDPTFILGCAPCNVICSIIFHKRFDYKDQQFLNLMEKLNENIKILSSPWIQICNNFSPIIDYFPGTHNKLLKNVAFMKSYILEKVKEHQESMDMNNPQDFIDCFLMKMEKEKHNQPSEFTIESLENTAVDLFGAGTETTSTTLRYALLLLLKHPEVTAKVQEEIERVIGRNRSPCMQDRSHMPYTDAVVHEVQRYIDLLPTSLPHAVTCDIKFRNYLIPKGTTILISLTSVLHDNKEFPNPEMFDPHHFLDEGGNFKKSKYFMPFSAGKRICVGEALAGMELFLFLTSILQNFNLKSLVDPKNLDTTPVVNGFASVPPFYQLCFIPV
PostGolgi ctrl = inhibits growth of the yeast control strain. efflux-deficient yeast background strain, growth absorbance A615, 16 h. inhibition, % at 10 µM. 98,000 compounds, 5% hits. AID 738
CYP2C19 inh = blocks human cytochrome P450 2C19. 96,000 compounds, 21% hits. CYP2C19 Supersomes, luciferin-H EGE luminescence, 30 min. P33261. inhibition, % at 5 µM;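 active means CYP2C19 inhibition above a set limit at 5 µM in the primary screen, cut at about 50% in these data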;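 further: plate controls were negative control wells for no effect and 2.5 mM tranylcypromine positive control for full effect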
PostGolgi yeast = growth inhibition of a yeast mutant, post-Golgi transport screen; post-Golgi transport phenotypic cell assay; inhibition, % at 10 µM; 98,000 compounds, 0.9% hits; AID 739;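 further: yeast cells grown in 1536-well plates; yeast grown about 18 h at 30C before absorbance read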
CYP2C9 inh = inhibitors of human CYP2C9; P11712; CYP2C9 Supersomes, luciferin-H conversion, luminescence; inhibition, % at 5 µM; 96,000 compounds, 20% hits; AID 777;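 active means blocking of liver enzyme CYP2C9 beyond about 50% at 5 µM, limit read from the data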
CYP2C19 activ = cytochrome P450 2C19 (human) activation; P33261; recombinant CYP2C19, luciferin-H EGE luminescence; active compounds read high; 0 = fully inhibited enzyme, 1 = untreated enzyme; activation factor at 5 µM; 96,000 tested, under 10 active; AID 1025;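 active means activation factor of at least 2 at 5 µM in the primary screen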;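 further: 0 = wells with 2.5 mM tranylcypromine and 1 = vehicle-only wells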
* = called active by the depositor; . = no result shown. Rows were chosen to be rich in hits. Some 32% of all compounds tested hit in one or more screens of this group. Unless noted, no stated cut-off is given here; in the data, active means inhibition above about 30%; inactive means the rest.

SMILES	CYP2C9 activ	PostGolgi ctrl	CYP2C19 inh	PostGolgi yeast	CYP2C9 inh	CYP2C19 activ
CCS(=O)(=O)N1CCCC(C(=O)NCCCN2CCCC2=O)C1 (configuration not stated)	1.1	0	-6	7	-6	1.1
CC(C)NC(=O)CCCc1ccccc1	1	-3	21	0	-4	0.8
CCc1nnc(NC(=O)c2nc3nc(C)cc(C)n3n2)s1	1.1	1	-10	8	-6	1.1
O=c1c2ccccc2ncn1CCCSc1ccccc1	0.6	11	78*	-1	39	0.2
CCOC(=O)C1CCN(C(=O)CN2C(=O)C(CC)Oc3ccccc32)CC1 (configuration not stated)	1	-4	28	-3	-4	0.7
COc1ccc(CC(=O)Nc2ccc(-c3csc(C)n3)cc2)cc1	0.8	-11	22	-5	17	0.8
CN(C)Cc1nc2ccccc2c(=O)n1Cc1nc(C(C)(C)C)cs1	0.1	-2	82*	0	93*	0.2
Cc1ccc(C)c(NS(=O)(=O)c2cc(C(N)=O)ccc2C)c1	1	-3	76*	-3	2	0.2
CSc1nc2nc3c(cn2n1)C(=O)CC(c1ccccc1)C3 (configuration not stated)	0.5	-3	51*	-3	50	0.5
CC(=O)c1cccc(NC(=O)Cc2ccc3c(c2)CCCC3)c1	2.6*	6	17	-11	-164	0.8
CS(=O)(=O)N(CC(=O)NCc1ccc2c(c1)OCO2)c1ccc(Cl)cc1	0.9	1	41	-5	12	0.6
O=C(c1ccccc1)c1ccc(OCC(O)CN2CCN(S(=O)(=O)N3CCCCC3)CC2)cc1 (configuration not stated)	0	11	85*	-4	98*	0.1
CCC(=O)NCCCCNC(=O)CC	1.1	2	-12	1	-8	1.1
O=C(CCc1ccc(S(=O)(=O)N2CCOCC2)cc1)N1CCN(Cc2ccc3c(c2)OCO3)CC1	0.2	8	39	10	77*	0.6
COc1ccc(C(=O)Cn2nnc(-c3ccccc3NC(=O)C3CC3)n2)cc1	1	1	-4	-2	4	1
CCCCCN(C(=O)NC(=O)Nc1nncs1)S(C)(=O)=O	0.4	16	7	0	61*	0.9
CCOc1cc(C(c2c(C)[nH][nH]c2=O)c2c(C)[nH][nH]c2=O)ccc1OCc1ccc([N+](=O)[O-])cc1	0.7	9	60*	-7	34	0.4
CCC(CC)NC(=O)CSc1nnc(-c2ccc(OC)cc2)n1C(C)C	0.8	8	-12	0	21	1.1
CC(Sc1ccccc1)C(=O)Nc1ccc(S(=O)(=O)N2CCOCC2)cc1 (configuration not stated)	0.7	7	8	-8	28	0.9
CC(C)Cc1cc(C(=O)NCc2cccs2)no1	0.6	14	80*	0	36	0.2
Cc1cccc(N2C(=O)CC(Sc3nc(-c4ccccc4)c4cc(Cl)ccc4n3)C2=O)c1 (configuration not stated)	0.4	25	25	-2	58*	0.7
CNc1nc(-c2ccccc2)nnc1C(F)(F)F	4.1*	4	24	11	-311	0.8
Cc1cc(Cl)ccc1OCc1nc(-c2ccc(O)cc2)n[nH]1	0.1	96*	97*	5	94*	0
O=C(O)C1CCCN1S(=O)(=O)c1ccc2ccccc2c1 (configuration not stated)	.	-2	.	1	.	.
CC(=O)C1=C(C)OC(N)=C(C#N)C1c1cc2cc(C)c(C)cc2nc1Cl (configuration not stated)	0.8	7	87*	-2	25	0.1
SMILES	CYP2C9 activ	PostGolgi ctrl	CYP2C19 inh	PostGolgi yeast	CYP2C9 inh	CYP2C19 activ
C1CCC(n2nnnc2CN2CCN(C3CCCC3)CC2)CC1	0.8	2	8	13	18	0.9
CC(=O)c1cc2c(cc1NC(=O)CN1CCN(c3ccc(F)cc3)CC1)OCO2	0.6	14	0	2	40	1
CCCCOc1ccccc1NC(=O)c1ccc(=O)[nH]c1	1.1	9	-7	2	-9	1.1
CC1(C)CC(=O)c2sc(NC(=O)C3COc4ccccc4O3)nc2C1 (configuration not stated)	0.9	38*	-21	-6	14	1.2
CC(C)=CCCC1=CCC(/C(C)=N/NC(N)=O)CC1 (configuration not stated)	0.8	22	26	23	19	0.7
CCOC(=O)c1nnc(-c2cccs2)nc1Oc1ccccc1C(=O)OC	0.1	9	83*	20	95*	0.2
Cc1cccc(N2CCN(C(=O)c3ccc(NS(=O)(=O)c4c(C)noc4C)cc3)CC2)c1C	0	14	7	5	96*	0.9
COC(=O)c1cc2sc(Cl)cc2n1CC(=O)NCC1CCCO1 (configuration not stated)	1.2	36*	35	6	-20	0.6
O=C(c1ccc2c(c1)OCO2)N1CCN(c2ccccc2)CC1	0.5	4	88*	-15	45	0.1
CCOCc1cnc(C)nc1NCC(=O)c1c(C)[nH]c2ccc(OC)cc12	1	3	2	-4	-1	1
CCOc1ccccc1N1CC(C(=O)Nc2nccs2)CC1=O (configuration not stated)	1.1	7	9	4	-13	0.9
COc1cc(/C=N\NC(=O)CN2CCOCC2)ccc1OCC(=O)Nc1ccc(C)c(C)c1	0.9	9	32	-1	10	0.7
Cc1oc(-c2ccccc2F)nc1CS(=O)(=O)CC(=O)NC1CCCC1	0.5	12	14	0	52*	0.9
COC(=O)c1cc(NC2c3ncccc3C(=O)N2Cc2ccccc2)cc(C(=O)OC)c1 (configuration not stated)	0.3	2	96*	10	67*	0
C=C(C)c1nc2cc(OC)c(OC)cc2c(=O)o1	0.8	2	9	0	24	0.9
CC1=CC(C)(C)N(C(=O)c2ccccc2)c2ccccc21	0.9	14	28	-9	14	0.7
Cc1nc2sc(C(c3ccc(C(C)C)cc3)N3CCN(CCO)CC3)c(O)n2n1 (configuration not stated)	1.1	6	2	-2	-6	1
O=C(Cn1c(=O)oc2ccccc21)c1ccccc1	0.7	3	93*	15	25	0.1
O=C(NCc1cccs1)c1ccncc1	0.7	1	23	1	27	0.8
CC1CN(S(=O)(=O)c2ccc(C(=O)Nc3nnc(-c4ccc5c(c4)CCCC5)o3)cc2)CC(C)O1 (configuration not stated)	0.6	21	2	-2	42	1
COC(=O)c1cc2occc2n1CC(=O)Nc1ccc(OC)c(OC)c1	0.8	1	33	-8	16	0.7
CCOC(=O)C1CCCN(C(=O)Nc2ccccc2)C1 (configuration not stated)	0.9	-3	43	-7	6	0.6
COc1ccc(-n2c(Cc3cccn3C)nnc2SCC(=O)Nc2ccc(C(C)=O)cc2)cc1	0.8	4	1	-2	15	1
Cc1ccccc1OCc1nc2ccccc2c(=O)n1N	0.5	6	53*	-2	50*	0.5
